# Laboratory results from the supplement of paper PMC8728848.
# Many of the other results were omitted from the sample, so the strongest signals are more common in it than they were.
# B1: rAAL-2 (Agrocybe aegerita) (protein)
# chain: MTSNVITQDLPIPVASRGFADIVGFGLDGVVIGRNAVNLQPFLAVKNFAQNAGGWLTTKHVRLIADTTGTGKGDIVGFGNAGVYVSVNNGKNTFADPPKMVIANFGYDAGGWRVEKHLRYLADIRKIGRADIIGFGEKGVLVSRNNGGLNFGPATLVLKDFGYDAGGWRLDRHLRFLADVTGNGHLDIVGFGDKHVFISRNNGDGTFAPAKSVIDNFCIDAGGWKIGDHPRFVADLTGDGTADIIGCGKAGCWVALNNGGGVFGQVKLVINDFGTDKGWQAAKHPRFIADLTGNGRGDVVGFGNAGVYVALNNGDGTFQSAKLVLKDFGVQQGWTVSKHRRFVVDLTGDGCADIIGFGEKETLVSYNDGKGNFGPVKALTNDFSFSGGKWAPETTVCWMANLDSSRH
# Key:
# Assay in all cases: glycan array binding signal (z-score within array); higher = stronger binding
# Details in all cases: glycan notation: IUPAC condensed, linker removed
# [1] = biological target: Fuc(a1-2)Gal(b1-4)GlcNAc(b1-3)Gal(b1-4)GlcNAc(b1-2)Man(a1-3)[Fuc(a1-2)Gal(b1-4)GlcNAc(b1-3)Gal(b1-4)GlcNAc(b1-2)Man(a1-6)]Man(b1-4)GlcNAc(b1-4)GlcNAc
# In short: (§1)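 Negative Z-scores can be read as non-binding. The Z-score is calculated within each array and then averaged across arrays of one protein sequence at different concentrations or buffers and across linkers. Arrays, 3228 in all, were curated from the Consortium for Functional Glycomics database and kept only where the protein sequence was available.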
# Fuc(a1-2)[Gal(a1-3)]Gal = biological target: Fuc(a1-2)[Gal(a1-3)]Gal
# In short: as §1
# [2] = biological target: Fuc(a1-2)[Gal(a1-3)]Gal(b1-3)GalNAc(b1-3)Gal(a1-4)Gal(b1-4)Glc
# In short: as §1
# [3] = biological target: Fuc(a1-2)[GalNAc(a1-3)]Gal
# In short: as §1
# [4] = biological target: Gal(a1-3)Gal(b1-3)GlcNAc(b1-3)GalNAc
# In short: as §1
# [5] = biological target: Gal(a1-3)Gal(b1-4)GlcNAc(b1-3)GalNAc
# In short: as §1
# [6] = biological target: Gal(a1-4)Gal(b1-4)GlcNAc(b1-2)Man(a1-3)[Gal(a1-4)Gal(b1-4)GlcNAc(b1-2)Man(a1-6)]Man(b1-4)GlcNAc(b1-4)GlcNAc
# In short: as §1
# [7] = biological target: Gal(b1-3)GlcNAc(b1-3)Gal(b1-4)GlcNAc(b1-6)[Gal(b1-3)GlcNAc(b1-3)]Gal(b1-4)Glc
# In short: as §1
# [8] = biological target: Gal(b1-3)[Fuc(a1-4)]GlcNAc(b1-6)GalNAc
# In short: as §1
# Gal(b1-4)GlcNAc(b1-2)Man = biological target: Gal(b1-4)GlcNAc(b1-2)Man
# In short: as §1
# [9] = biological target: Gal(b1-4)GlcNAc(b1-2)Man(a1-3)[Gal(b1-4)GlcNAc(b1-2)Man(a1-6)][Gal(b1-4)GlcNAc(b1-4)]Man(b1-4)GlcNAc(b1-4)[Fuc(a1-6)]GlcNAc
# In short: as §1
# [10] = biological target: Gal(b1-4)GlcNAc(b1-2)Man(a1-3)[Gal(b1-4)GlcNAc(b1-2)Man(a1-6)][GlcNAc(b1-4)]Man(b1-4)GlcNAc(b1-4)[Fuc(a1-6)]GlcNAc
# In short: as §1
# [11] = biological target: Gal(b1-4)GlcNAc(b1-2)Man(a1-3)[Gal(b1-4)GlcNAc(b1-2)][GlcNAc(b1-4)]Man(b1-4)GlcNAc(b1-4)GlcNAc
# In short: as §1
# [12] = biological target: Gal(b1-4)GlcNAc(b1-3)Gal(b1-4)Glc
# In short: as §1
# [13] = biological target: Gal(b1-4)GlcNAc(b1-3)Gal(b1-4)GlcNAc(b1-3)Gal(b1-4)GlcNAc
# In short: as §1
# [14] = biological target: Gal(b1-4)GlcNAc(b1-3)Gal(b1-4)GlcNAc(b1-3)Gal(b1-4)GlcNAc(b1-3)Gal(b1-4)GlcNAc(b1-3)Gal(b1-4)GlcNAc(b1-2)Man(a1-3)[Gal(b1-4)GlcNAc(b1-3)Gal(b1-4)GlcNAc(b1-3)Gal(b1-4)GlcNAc(b1-3)Gal(b1-4)GlcNAc(b1-3)Gal(b1-4)GlcNAc(b1-2)Man(a1-6)]Man(b1-4)GlcNAc(b1-4)GlcNAc
# In short: as §1
# [15] = biological target: Gal(b1-4)GlcNAc(b1-3)Gal(b1-4)GlcNAc(b1-3)Gal(b1-4)GlcNAc(b1-3)Gal(b1-4)GlcNAc(b1-3)Gal(b1-4)GlcNAc(b1-2)[Gal(b1-4)GlcNAc(b1-3)Gal(b1-4)GlcNAc(b1-3)Gal(b1-4)GlcNAc(b1-3)Gal(b1-4)GlcNAc(b1-3)Gal(b1-4)GlcNAc(b1-6)]Man(a1-6)[Gal(b1-4)GlcNAc(b1-3)Gal(b1-4)GlcNAc(b1-3)Gal(b1-4)GlcNAc(b1-3)Gal(b1-4)GlcNAc(b1-3)Gal(b1-4)GlcNAc(b1-2)Man(a1-3)]Man(b1-4)GlcNAc(b1-4)[Fuc(a1-6)]GlcNAc
# In short: as §1
# [16] = biological target: Gal(b1-4)GlcNAc(b1-3)Gal(b1-4)GlcNAc(b1-3)[Gal(b1-4)GlcNAc(b1-3)Gal(b1-4)GlcNAc(b1-6)]GalNAc
# In short: as §1
# Gal3S(b1-4)GlcNAc6S = biological target: Gal3S(b1-4)GlcNAc6S
# In short: as §1
# GalNAc(b1-4)GlcNAc6S = biological target: GalNAc(b1-4)GlcNAc6S
# In short: as §1
# [17] = biological target: GlcNAc(a1-3)Gal(b1-4)GlcNAc
# In short: as §1
# [18] = biological target: GlcNAc(a1-4)Gal(b1-3)GlcNAc
# In short: as §1
# [19] = biological target: GlcNAc(a1-4)Gal(b1-4)GlcNAc(b1-3)Gal(b1-4)Glc
# In short: as §1
binder,measurement,setting,value
B1,glycan array binding signal (z-score),[1],-0.083
same,glycan array binding signal (z-score),Fuc(a1-2)[Gal(a1-3)]Gal,-0.221
same,glycan array binding signal (z-score),[2],0.126
same,glycan array binding signal (z-score),[3],-0.342
same,glycan array binding signal (z-score),[4],-0.274
same,glycan array binding signal (z-score),[5],-0.36
same,glycan array binding signal (z-score),[6],0.062
same,glycan array binding signal (z-score),[7],-0.234
same,glycan array binding signal (z-score),[8],-0.064
same,glycan array binding signal (z-score),Gal(b1-4)GlcNAc(b1-2)Man,-0.16
same,glycan array binding signal (z-score),[9],-0.282
same,glycan array binding signal (z-score),[10],-0.482
same,glycan array binding signal (z-score),[11],-0.266
same,glycan array binding signal (z-score),[12],-0.317
same,glycan array binding signal (z-score),[13],-0.113
same,glycan array binding signal (z-score),[14],-0.319
same,glycan array binding signal (z-score),[15],0.032
same,glycan array binding signal (z-score),[16],0.004
same,glycan array binding signal (z-score),Gal3S(b1-4)GlcNAc6S,-0.11
same,glycan array binding signal (z-score),GalNAc(b1-4)GlcNAc6S,-0.107
same,glycan array binding signal (z-score),[17],4.67
same,glycan array binding signal (z-score),[18],3.84
same,glycan array binding signal (z-score),[19],4.64
